Assay outcomes as filed in PubChem BioAssay.
FMDV inh = antivirals against foot and mouth disease virus; Potency, µM (doses to about 57.9 µM), for inactives: top-dose activity change, negative = inhibition, actives largely listed as inhibitors; 410,000 compounds, 1.2% hits; FMDV antiviral cell-based qHTS; AID 1159524; calls by dose curve; tested in HEK293T cells; also: read-out not given here; nearly all actives have a fitted effect of over 45% in size
VACV Venus inh = inhibitors of vaccinia virus (Venus reporter) | Potency, µM (highest dose often 36.5 µM), inactives show at the highest dose activity change, negative = inhibition, most hits filed as inhibitors | 330,000 compounds, 0.46% hits | Vaccinia virus Venus reporter expression, fluorescence | AID 720580; calls by dose curve; tested in A549 cells; also: nearly all actives have a fitted effect of over 30% in size
MARV entry inh = inhibitors of Marburg virus binding or cell entry | Marburg virus pseudotyped entry inhibition, cell reporter | Potency, µM (titrated, usually from 37.8 µM), for inactives: at the top dose activity change, negative = inhibition, most hits filed as inhibitors | AID 540276 | 300,000 compounds, 1.8% hits; calls by dose curve; tested in HEK293 cells
Lassa entry inh = blocks Lassa virus binding to or entry into cells. Lassa virus pseudotype entry inhibition, cell reporter. Potency, µM (series often up to 37.9 µM), without a hit: at the highest dose activity change, negative = inhibition, hits mostly inhibitors. 300,000 compounds, 1.2% hits. AID 540256; calls by dose curve; tested in HEK293 cells; also: nearly all actives have a fitted effect of over 50% in size
HCV inhibitor = blocks hepatitis C virus; 340,000 compounds, 3.4% hits; Potency, µM (highest dose often 41.8 µM), without a hit: top-dose activity change, negative = inhibition, most hits filed as inhibitors; Huh7.5.1 HCVcc-Cre infection, luciferase reporter, 44 h; active = well fitted inhibition curve with a large enough effect; inconclusive = small, poorly fitted or top-dose-only effect, or another doubt; inactive = no such curve, though single readings can be large or run the other way
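Compounds are dispensed onto cells plated 4 h earlier at 1,000 per well, with HCVcc-Cre virus (about 0.5 moi) added next. Following 44 h of culture, luminescent signal is measured for 15 sec after 15 min with substrate at room temperature.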
Vaccinia mCherry = vaccinia inhibition (mCherry reporter). Potency, µM (doses to about 36.5 µM), inactives show at the top dose activity change, negative = inhibition, actives largely listed as inhibitors. AID 720579. Vaccinia virus mCherry reporter infection, fluorescence. 310,000 compounds, 0.63% hits; calls by dose curve; tested in A549 cells; also: nearly all actives have a fitted effect of over 35% in size
* hit, by the source's call; i = inactive; u = inconclusive; x = not tested or not shown; [ ] = remark or other dose. Hits are enriched below; roughly 5.3% of the tested compounds scored in any of these assays. % is scaled to controls: 0 for no effect and ±100 for the full control effect; potency is read from the fitted curve at half-maximal effect.

SMILES	FMDV inh	VACV Venus inh	MARV entry inh	Lassa entry inh	HCV inhibitor	Vaccinia mCherry
Cc1cc(N2CCOCC2)nc(SCC(=O)c2ccc(Cl)cc2)n1	u	u	-5%	-9%	-24%	x
CCOc1cc(CN2CCN(S(=O)(=O)c3ccc(C)cc3)CC2)ccc1OC	-22%	-5%[7.34 µM]	-16%[46.1 µM]	-24%[46.1 µM]	x	-4%[7.34 µM]
O=C(CCl)Nc1cn(-c2ccccc2)nc1-c1ccc(F)cc1	16µM*	-20%	u	11µM*	u	u
COc1ccc(CN2CCN(c3ncnc4scc(-c5ccc(F)cc5)c34)CC2)cc1	u	-17%	13µM*	u	u	-15%
CCOc1ccc(-c2n[nH]c(C)c2Oc2ccccc2OC)c(O)c1	x	-23%	u	u	u	i
CCOc1ccc(Nc2cc(C)nc3c(C)cccc23)cc1	-22%	-17%	0.89µM*	-29%	u	-19%
CCCOc1ccc(C(=O)Nc2ccc(CN3CCOCC3)cc2)cc1	u	-13%	u	-3%	u	i
S=C(NN=C(c1ccccc1)c1ccccn1)N(Cc1ccccn1)Cc1ccccn1	-20%	u	0.63µM*	u	1.3µM*	2.5µM*
Cc1ccc(C(=O)Nc2ncc([N+](=O)[O-])s2)cc1	8.9µM*	x	x	x	u	x
CC(=O)Nc1sc2c(c1C(c1ccccn1)N1CCCC1)CCCC2 (centres undefined)	-10%	-19%	u	u	13%	-4%
COCc1cc(N2CCCCC2)nc(-c2ccccc2)n1	-8%	4%	u	-25%	5.6µM*	-1%
CN(C)C(CNC(=O)c1ccccc1OCc1ccc(Cl)cc1)c1ccco1 (centres undefined)	-29%	-15%	u	u	18µM*	u
COc1ccc(NC(=O)c2oc3ccc(S(=O)(=O)N4CCCCC4)cc3c2C)cc1Cl	u	-11%	x	1%[46.1 µM]	x	-17%
O=C1NC(=O)N(CCc2ccc(F)cc2)C(=O)/C1=C\C=C\c1ccccc1	10µM*	5%	9%[46.1 µM]	x	4µM*	-8%
CCOc1ccc(OCC)c(NC(=O)c2cc(S(=O)(=O)N3CCc4ccccc43)cn2C)c1	-9%	-11%	x	-5%[46.1 µM]	x	-11%
O=C(/C=C/c1ccc(Cl)cc1)c1ccc([N+](=O)[O-])o1	u	10µM*	x	x	-4%[8.37 µM]	8.9µM*
COC1=C[C@H](C(=O)NCc2ccc(Br)cc2)C(C)C(c2ccccc2)CC1=O (some centres undefined)	x	x	15%[14.2 µM]	x	x	x
O=C(CN1C(=O)NC2(CCCCC2)C1=O)Nc1ccc(F)cc1	-1%	-7%	4%[46.1 µM]	14%[46.1 µM]	14%	-4%
COC(=O)N/N=C/c1cn(CCOc2ccccc2OC)c2ccccc12	-21%	x	x	x	-3%	x
O=C(Nc1ccc(S(=O)(=O)N2CCCC2)cc1)c1ccc(CN2CCOCC2)cc1	16µM*	-17%	u	u	6.3µM*	-27%
Cc1cccc(N2CCN(C(=O)C(NS(=O)(=O)c3cccs3)c3ccccc3)CC2)c1C (centres undefined)	-11%	-26%	-29%	2.6µM*	-27%	u
Cc1ccc2nc(CO)[nH]c2c1	x	-1%	x	x	x	12%
C=C(C)Cn1c(SCC(=O)c2ccc(Br)cc2)nc2sc3c(c2c1=O)CCCC3	-12%	5%	x	16%[46.1 µM]	x	2%
CCCS(=O)(=O)NCc1c(C)ncc2c1CCN(C(=O)c1c(F)ccc(F)c1F)C2	-8%	7%	x	x	x	-1%
COC(=O)C(Sc1ccc(Cl)cc1)C1SC(=S)N(Cc2ccccc2)C1=O (centres undefined)	32µM*	-18%	x	x	x	-9%
SMILES	FMDV inh	VACV Venus inh	MARV entry inh	Lassa entry inh	HCV inhibitor	Vaccinia mCherry
N#Cc1ccc(CN2CCN(C(=O)c3ccc(S(=O)(=O)N4CCCCCC4)cc3)CC2)cc1	14µM*	x	x	x	7.9µM*	x
C(=N\Nc1ccccn1)/c1c[nH]c2ccccc12	12%	u	u	-9%[46.1 µM]	-24%	u
OC[C@@H]1CN(Cc2ccc(-c3ccccc3)cc2)C[C@H](n2cnc3c(NCc4ccco4)ncnc32)O1	32µM*	-23%	x	x	x	13%
CCOc1ccccc1NC(=O)NCc1noc2ccc(C)cc12	-1%	-13%	x	-5%[46.1 µM]	x	-14%
O=C(NC(=S)Nc1ccccc1N1CCCC1)c1ccc(F)cc1	-26%	15%	-27%	-25%	u	-8%
Cc1nn(-c2ccccc2)c2sc(C(=O)NC3CCCCC3)cc12	x	-16%	-23%	2%	2.5µM*	i
CCOC(=O)c1c(NC(=O)CNCC(O)CO)sc(C)c1C (centres undefined)	-3%	-5%	1%	0%	u	x
Cc1ccc(-c2nnc(Nc3ccccc3O)c3ccccc23)cc1	-9%	u	x	-12%[46.1 µM]	x	u
COc1cccc(C(=O)Nc2nc3nc(C)c(C)c(=O)n3[nH]2)c1	-11%	-7%	20%[46.1 µM]	u	x	-3%
Cc1nnc(NC(=O)C2CC(=O)N(C(C)c3ccccc3)C2)s1 (centres undefined)	-25%	-11%	5%	15%	6%	-1%
C[N+]1(CC(=O)c2ccc(-c3ccccc3)cc2)CCOCC1	x	-11%	x	x	x	i
CC[C@]12c3[nH]c4cc(-c5ccco5)ccc4c3CCN1C(=O)[C@@H](CC(=O)NCc1cccc(C(F)(F)F)c1)C[C@@H]2C(=O)N1CCN(C(=O)c2ccco2)CC1	u	u	x	x	u	13µM*
CCCCn1c(=O)[nH]c(=O)c2c1nc(Cn1ncc(Cl)c(Cl)c1=O)n2CCC	u	u	u	u	10µM*	u
CCc1nc2ccccc2c(C(=O)OCC(=O)Nc2cccc(S(=O)(=O)NC3=NCCCCC3)c2)c1C	25µM*	u	u	22µM*	8.9µM*	u
CC(=O)Oc1ccc2nonc2c1OC(C)=O	x	12%	x	x	x	26%
Oc1ccc(Cl)cc1Nc1nc(NCC2CCCO2)c2ccccc2n1 (centres undefined)	28µM*	x	x	x	x	x
Cc1cc(/C=C2/SC(=S)N(c3cccc(Cl)c3)C2=O)c(C)n1-c1cccnc1	u	u	u	u	2.2µM*	u
CN(Cc1ccc(Cl)cc1)C(=O)CCl	25µM*	x	x	x	u	x
COc1ccccc1N=c1scc(-c2ccc3c(c2)NC(=O)CO3)n1CC1CCCO1 (centres undefined)	35µM*	-29%	u	u	u	x
CCOC(=O)c1c(C)sc2c1N(C(=O)CCl)c1cc(Cl)ccc1S2	10µM*	-30%	u	u	u	u
COc1ccc(Cl)cc1Nc1cc(C)nc2ccccc12	u	x	x	x	11µM*	x
O=C(O)c1cccc(N/N=C/c2sc(N3CCOCC3)nc2-c2ccccc2)c1	49%	-4%	u	5%	5%	-9%
O=C(Nc1nc(-c2ccc(Cl)s2)cs1)c1cccs1	37%	u	-4%	u	11µM*	u
CSc1ncccc1C(=O)Nc1ccc(S(=O)(=O)N2CCCC2)cc1	-23%	x	x	x	-23%	x
